# Screens (PubChem BioAssay)
# hDAT+cocaine – changed human dopamine transporter uptake under cocaine IC80 | Q01959 | LLC-PK1 hDAT cells, [14C]-dopamine uptake with cocaine IC80; actives deviate in either direction | B-score at 10 µM | 110,000 compounds, 1.3% hits | AID 449768;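 active means Z score or B-score, a plate-position-corrected score, falls beyond the plate's 99.7% confidence bounds, in either direction; inactive means both scores lie inside the 99.7% bounds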;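 further: scored against the spread of the other compound wells on the same plate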
# PLAP activator – human PLAP activation; 96,000 compounds, 1.2% hits; P05187; activation fold at 20 µM; purified PLAP enzyme, luminescent substrate read-out; active compounds read high; AID 696; in the data active means activation fold above about 2
# TNAP act DEA – human TNAP activation, intermediate phosphate acceptor; P05186; purified TNAP, CDP-star luminescence, 100 mM DEA, 30 min; active compounds read high; scale: 0 levamisole-inhibited, 1 vehicle-only enzyme; activation factor at 20 µM; 64,000 tested, under 10 active;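 active means activation factor of at least 2 at 20 µM, relative to controls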
# HePTP inh – blocks human HePTP tyrosine phosphatase; P35236; recombinant HePTP phosphatase activity, OD absorbance; inhibition, % at 20 µM; 110,000 compounds, 0.64% hits; AID 521; in the data active means inhibition above about 50%;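 further: plate controls were vehicle for no effect and reference inhibitor for full effect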
# Candida biofilm – kills Candida albicans biofilms; 85,000 compounds, 0.14% hits; C. albicans biofilm + clotrimazole, Alamar Blue; inhibition, % at 6 µM; AID 834;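 active means inhibition above 20%; inactive means inhibition below 20%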;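 further: preformed 24 hr biofilms exposed to compound for 48 hr; 0% = biofilm without compound and 100% = blank killed by clotrimazole plus chlorhexidine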
# D1 allo mod – D1 dopamine receptor (human) allosteric modulation | 58,000 compounds, 5.9% hits | AID 641 | B-score at 10 µM | P21728 | HEK293 D1, CRE-luciferase, dopamine EC30 potentiation; actives deviate in either direction;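 active means luminescence count or its row- and column-corrected plate score outside the 99.7% band of the plate's sample wells, on either side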
# Target sequence (P21728 whole entry, looked up): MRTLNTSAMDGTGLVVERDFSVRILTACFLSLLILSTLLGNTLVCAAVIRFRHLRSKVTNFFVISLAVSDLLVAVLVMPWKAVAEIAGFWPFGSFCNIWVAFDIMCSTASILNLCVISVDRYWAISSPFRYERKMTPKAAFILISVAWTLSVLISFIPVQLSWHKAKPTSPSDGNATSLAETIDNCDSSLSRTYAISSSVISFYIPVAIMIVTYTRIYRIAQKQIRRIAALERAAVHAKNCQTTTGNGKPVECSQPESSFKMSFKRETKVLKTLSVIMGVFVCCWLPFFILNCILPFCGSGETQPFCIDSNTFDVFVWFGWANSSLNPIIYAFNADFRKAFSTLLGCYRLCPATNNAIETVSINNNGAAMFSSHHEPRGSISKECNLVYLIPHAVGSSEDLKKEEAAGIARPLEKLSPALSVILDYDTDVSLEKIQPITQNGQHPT
# D1 PAM confirm – confirmation of human D1 dopamine receptor allosteric modulators; shares compounds with D1 allo mod; HEK293 D1 CRE-luciferase, dopamine EC30 potentiation; active compounds read high; luminescence at 10 µM; 2,200 compounds, 88% hits; AID 642;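 active means luminescence in either of two replicates above the same-plate mean plus 3 SD of the low-dose dopamine control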
# D1 no dopamine – activates D1 CRE-luciferase signal without dopamine present. HEK293 D1 CRE-luciferase, luminescence, no dopamine; active compounds read high. 1,900 compounds, 0.8% hits. luminescence at 10 µM. shares compounds with D1 allo mod. AID 646; in the data active means luminescence above about 3900
# Isoprot counter – isoproterenol response counter-screen activity for D1 modulators; shares compounds with D1 allo mod; HEK293 D1 CRE-luciferase, isoproterenol EC30 counter-screen; active compounds read high; luminescence at 10 µM; 2,200 compounds, 63% hits; AID 647;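 active means luminescence in either replicate above plate mean of wells with a partly effective reference agonist dose plus 3 SD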;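 further: isoproterenol raises cAMP through native beta-adrenoceptor Gs so signal bypasses D1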
# Starred values were filed as active, the others as inactive; / = no result given. The entries come from a sample that favours hits as a whole.
SMILES,hDAT+cocaine,PLAP activator,TNAP act DEA,HePTP inh,Candida biofilm,D1 allo mod,D1 PAM confirm,D1 no dopamine,Isoprot counter
Cc1nc2sc3c(c2c(=O)[nH]1)CCC3,-0.47,1.4,1,0,6,3.1*,11308*,1476,2944
CCn1c(=NC(=O)c2ccc(N3C(=O)CCC3=O)cc2)sc2c(OC)ccc(OC)c21,-2,1.2,0.9,18,1,9.9*,22036*,1820,6756*
CSc1ccccc1C(=O)N1CCOCC1,-0.45,/,0.8,8,9,/,/,/,/
COc1ccc(-c2nn(-c3ccccc3)cc2CO)cc1OC,0.52,1.5,0.9,4,3,6.7*,13160*,1752,4152*
CC(C)(C)C1CCc2c(sc3[nH]c(=S)[nH]c(=O)c23)C1 (stereo not drawn),/,/,/,-15,/,/,/,/,/
COc1cc2nnc(/C=C/C(C)=O)c(-c3ccc(C)o3)c2cc1OC,/,/,/,-4,/,/,/,/,/
COc1ccc(OC)c(C(=O)COC(=O)C2CC3CCCC(C2)C3=O)c1 (stereo not drawn),0.1,1,0.9,7,11,2.2*,9744*,1720,2844
Cn1c2ccccc2c2nnc(SCN3C(=O)c4ccccc4C3=O)nc21,/,0.9,0.9,4,0,1.5,/,/,/
CCN(CC)c1ncccc1C(=O)NCc1cccs1,-0.41,0.9,1,8,2,7.6*,13524*,1416,3428*
Cc1ccccc1NC(=O)CCC(=O)N/N=C/c1cccs1,/,/,/,-3,/,/,/,/,/
COc1cccc(C2=CC(c3cc(OC)ccc3OC)n3nnnc3N2)c1 (stereo not drawn),/,0.9,0.9,1,0,4.1*,8488*,/,3952*
CCOC(=O)c1[nH]c2ccc(OC)cc2c1NC(=O)c1nonc1C,-0.038,1,0.8,10,6,8.7*,12456*,/,3508*
CCOc1ccc(C(=O)OCC(=O)NCc2ccco2)cc1OCC,0.63,1.7,0.9,10,7,7.7*,12216*,1596,3744*
CCOC(=O)c1[nH]c2ccccc2c1NC(=O)c1nonc1C,-1.4,0.9,0.9,-4,2,5.8*,11368*,1672,3528*
CCC(C(=O)NC1CCCCC1)n1c(SCc2cccc(F)c2)nc2ccncc21 (stereo not drawn),2.8*,/,/,/,/,/,/,/,/
CC(C)Cn1nc(NC(=O)C2CCCO2)c2cc3ccccc3nc21 (stereo not drawn),/,1.3,1.1,8,2,12*,16892*,/,3072*
COC(=O)C(=Cc1cc(Br)c(OCc2ccc([N+](=O)[O-])cc2)c(OC)c1)C(=O)OC,/,/,/,12,/,/,/,/,/
CCOC(=O)c1ccc(NC(=O)CCN2C(=O)S/C(=C\c3ccccc3OC)C2=O)cc1,/,/,/,-21,/,/,/,/,/
COc1ccc(Cl)cc1NC(=O)COc1cccc(C)c1,/,/,/,4,/,/,/,/,/
CC(C)(C)c1ccc(O)c(N=Cc2cc(Cl)cc([N+](=O)[O-])c2O)c1,/,/,/,-27,/,/,/,/,/
N#Cc1c(-c2cccs2)cc(-c2cccnc2)nc1N,-0.062,0.9,0.9,10,/,18*,16780*,1536,3548*
COC(=O)CSc1nc2c(c(=O)[nH]c(=O)n2C)n1CCC(C)C,-1.1,/,/,/,9,5.2*,12872*,1692,3720*
Cc1sc2nc(SC(C)C)nc(N)c2c1C,1.1,1,0.9,-6,/,14*,13552*,1624,3844*
Cc1ccc(S(=O)(=O)n2nc(-c3ccco3)nc2SCc2ccccc2)cc1,-1.5,1.1,/,/,/,0.0023,/,/,/
COc1ccc(OC)c(-n2c(SCC(C)=O)nnc2-c2cccc(S(=O)(=O)N(C)C)c2)c1,0.26,1.5,0.9,4,3,3.8*,6400,1712,3244
Cc1csc2c(C#N)c(=O)c3c(n12)CCC3,-0.8,1,0.9,-7,3,4.4*,6564*,1476,2560
CCC(C)(C)n1nnnc1C(c1ccc(C)cc1)N1CCN(Cc2ccc3c(c2)OCO3)CC1 (stereo not drawn),1.8,/,/,/,4,/,/,/,/
